Data on 86 sequences can be found in publication PMC10668032, “Altered binding affinity of SIX1-Q177R correlates with enhanced WNT5A and WNT pathway effector expression in Wilms tumor”.

Over roughly 33,000 sequences, “e-score” has its median near -0.05; the highest 2% begin near 0.38. This excerpt belongs to a sample that is enriched for the highest values.

The test addresses T1, SIX1-Q177R homeodomain (human, UniProt Q15475 108-198, Q177R).
T1 sequence: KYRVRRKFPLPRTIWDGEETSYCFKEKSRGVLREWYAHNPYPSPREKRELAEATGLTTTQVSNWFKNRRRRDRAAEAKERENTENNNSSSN
As to the kind of experiment: universal protein binding microarray; Universal all-10-mer PBM (8x60K, AMADID 030236), 300 nM GST-tagged protein, Alexa Fluor 488 anti-GST; buffer, salt, pH and temperature not stated (as in Berger); high values mean tight binding. Particulars: protein: ivt; tags: N-terminal GST; dsDNA, one strand shown. In short, it runs like this: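 GST-tagged homeodomains were made by in vitro transcription/translation and quantified by anti-GST western blot against a recombinant GST standard curve. They were applied in duplicate at 300 nM final concentration to universal 'all 10-mer' protein binding microarrays (8×60K format). Binding was quantified as 8-mer E-scores with the Universal PBM Analysis Suite.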
Regarding CACGTCCC, the binding signal was 0.165 ± 0.0267 E-score. For GTAACACA, the binding signal was 0.223 ± 0.0443 E-score.

In the case of CGTGACAC, the binding signal was 0.454 ± 0.00689 E-score. As for AACAAGTG, the figure is 0.172 ± 0.00772 E-score; as for ACACAACC, 0.219 ± 0.0237 E-score; as for CTGTACAC, 0.41165 ± 0.000233 E-score. As for ACACCGGG, the figure is 0.4843 ± 0.00112 E-score; as for CACGCTCG, 0.242 ± 0.0063 E-score. As for ATACGGTG, the figure is 0.276 ± 0.0116 E-score. CCAGCACC: the binding signal came to 0.153 ± 0.0163 E-score. As for GGTCCACA, the figure is 0.17 ± 0.0089 E-score; as for ACACTCTA, 0.367 ± 0.0161 E-score. For GCGACACC the value was 0.487 ± 0.00655 E-score; for CCCCGCCG, 0.241 ± 0.0442 E-score; for ACACACGC, 0.267 ± 0.0306 E-score. For GATACCCC the value was 0.419 ± 0.00493 E-score; for CACCAGAC, 0.338 ± 0.00569 E-score; for ACACACTC, 0.314 ± 0.0291 E-score. In the case of ACCGCACC, the binding signal amounted to 0.247 ± 0.013 E-score. With GGCACCAC, the binding signal came to 0.215 ± 0.0174 E-score. CCGTGTCA: the binding signal amounted to 0.465 ± 0.00781 E-score. In the case of AGGGTCGG, the binding signal is 0.172 ± 0.00622 E-score. As for CCCCCCCG, the figure is 0.218 ± 0.0264 E-score; as for AAACACAC, 0.344 ± 0.0104 E-score. As for AAACCTGG, the figure is 0.169 ± 0.0219 E-score; as for GAGGACAC, 0.401 ± 0.00566 E-score. For TAGTGTCA the value was 0.454 ± 0.00792 E-score; for AGTCACAC, 0.326 ± 0.0101 E-score. For GTGCAACA, the binding signal amounted to 0.292 ± 0.0195 E-score. With ACGGGGGA, the binding signal came to 0.208 ± 0.00871 E-score. For AGAACACT the value was 0.344 ± 0.0153 E-score. As for CCCTTCTA, the figure is 0.177 ± 0.0196 E-score. For TACCTACA the value was 0.3116 ± 0.00228 E-score. Take ACTCCCAG: the binding signal was 0.262 ± 0.038 E-score. As for ATACCCTG, the figure is 0.31 ± 0.0148 E-score; as for ACACCTCC, 0.4719 ± 0.000629 E-score; as for CACCACTG, 0.342 ± 0.00325 E-score. Consider ACCTAGGT, for which the binding signal came to 0.157 ± 0.0301 E-score.

Consider ACACGCGG, for which the binding signal was 0.402 ± 0.00628 E-score.

For the sequence ACGTGTTG, the binding signal turned out to be 0.346 ± 0.00562 E-score.

Consider AGTGTGCA, for which the binding signal is 0.185 ± 0.00583 E-score. For ACCCGGGC the value was 0.199 ± 0.0334 E-score; for AAGAGTTA, 0.172 ± 0.0103 E-score; for AGCACCAG, 0.247 ± 0.0221 E-score. As for AAATGGTG, the binding signal was found to be 0.289 ± 0.00359 E-score. Turning to GGTGTAGA, the binding signal was determined as 0.4728 ± 0.00114 E-score.

On to GGGGTGAA, for which the binding signal was determined as 0.154 ± 0.0542 E-score. As to GGGATACC, the binding signal was determined as 0.341 ± 0.00451 E-score. As for CCCTAGCA, the figure is 0.17 ± 0.00574 E-score. As for TCGACACA, the figure is 0.188 ± 0.0429 E-score.

Take AGTGTGTG: the binding signal was found to be 0.197 ± 0.0254 E-score. As for AAGGGTCG, the figure is 0.188 ± 0.0266 E-score; as for CCATAACA, 0.2144 ± 0.000806 E-score. On to CGGGTATA, for which the binding signal amounted to 0.21 ± 0.00983 E-score. With GCGATCCC, the binding signal amounted to 0.182 ± 0.0137 E-score. For TATTCTAA the value was 0.213 ± 0.0183 E-score. In the case of GTGTATAA, the binding signal was 0.376 ± 0.0114 E-score. As for CCCGGTCG, the figure is 0.212 ± 0.00566 E-score. Consider AACCCCCA, for which the binding signal was 0.209 ± 0.0281 E-score.

In the case of CCCGGTAC, the binding signal came to 0.22 ± 0.0152 E-score.

As to ATCCCCTG, the binding signal came to 0.156 ± 0.0119 E-score. As for TCTTAACA, the figure is 0.202 ± 0.0606 E-score.

For the sequence CACCTACG, the binding signal worked out at 0.232 ± 0.0231 E-score. AGTGTCGC: the binding signal was found to be 0.4145 ± 0.00339 E-score. For GTGTACCA the value was 0.4446 ± 0.00264 E-score; for GTATGATA, 0.18 ± 0.0375 E-score. For the sequence TCGTTACA, the binding signal came out at 0.278 ± 0.00887 E-score. With CGGGAGTA, the binding signal amounted to 0.26 ± 0.0317 E-score. As for AGAGTATC, the figure is 0.238 ± 0.0465 E-score. As for CCCCCTGA, the figure is 0.277 ± 0.0278 E-score. As for GTGTCGCA, the figure is 0.442 ± 0.0148 E-score; as for CCCACCCC, 0.304 ± 0.0356 E-score.

For the sequence TGACACAA, the binding signal is 0.298 ± 0.0424 E-score.

ACATGGTG: the binding signal was determined as 0.33 ± 0.0163 E-score. Consider TGTAAACA, for which the binding signal turned out to be 0.262 ± 0.00791 E-score. Consider GGGGTACA, for which the binding signal was 0.329 ± 0.00694 E-score.

Consider GACGGTGC, for which the binding signal came out at 0.175 ± 0.00182 E-score. As for GAGTGTAC, the figure is 0.419 ± 0.00767 E-score; as for GTATCTCA, 0.158 ± 0.00253 E-score; as for GACACTGA, 0.403 ± 0.0214 E-score. As for GTGTGAGA, the figure is 0.291 ± 0.0156 E-score.

On to TAGTGACA, for which the binding signal turned out to be 0.211 ± 0.0357 E-score. For GTCCAACA the value was 0.216 ± 0.00357 E-score; for ACCAGTGG, 0.189 ± 0.0039 E-score; for GCACACAC, 0.275 ± 0.0355 E-score. As to GCCGGGTA, the binding signal turned out to be 0.197 ± 0.033 E-score.
